Assay outcomes: PubChem, National Center for Advancing Translational Sciences (NCATS)
HCMV inh = inhibitors of human cytomegalovirus. HFF cells, HCMV-luciferase reporter, 72 h; hits give low values. activity change, negative = inhibition, % at 57.5 µM. 4.5% of 410,000 active; in the data active = activity change below about -60%; inconclusive = no clear call, values can overlap the other calls; inactive = above about -39%
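Human foreskin fibroblasts infected with luciferase-reporter HCMV at MOI 1 PFU/cell, compounds at two doses. Luciferase measured 72 h post infection; normalized to buffer-only basal and Salinomycin (10uM) controls.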
HCV inh = blocks hepatitis C virus; 3.4% of 340,000 active; Potency, µM (highest dose often 41.8 µM), inactives show at the top dose activity change, negative = inhibition, hits mostly inhibitors; Huh7.5.1 HCVcc-Cre infection, luciferase reporter, 44 h; note: potency is the fitted concentration of half-maximal effect
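Compounds are dispensed onto cells plated 4 h earlier at 1,000 per well, with HCVcc-Cre virus (about 0.5 moi) added next. Following 44 h of culture, luminescent signal is measured for 15 sec after 15 min with substrate at room temperature.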
Pf growth 96h = P. falciparum growth inhibition at 96 hours. P. falciparum luciferase reporter growth, 96 h. Potency, µM (titrated, usually from 28.7 µM), inactives show top-dose activity change, negative = inhibition, usual class: inhibitors. 6.9% of 320,000 active; note: potency is the fitted concentration of half-maximal effect
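Cell-based qHTS: luciferase-tagged P. falciparum in erythrocytes (2% hematocrit, 0.05% parasitemia final) incubated with compounds for 96 hours, 37 C, 5% CO2; luciferase detection reagent then added and luminescence measured.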
Pf growth 48h = inhibits P. falciparum growth in the first generation, 48 h. Potency, µM (series often up to 28.7 µM), for inactives: top-dose activity change, negative = inhibition, hits mostly inhibitors. 5.9% of 310,000 active. P. falciparum luciferase growth in erythrocytes, 48 h. AID 504832; note: potency is the fitted concentration of half-maximal effect
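Parasite viability was followed by luminescence of a genomically integrated firefly luciferase. Cultures held 0.1% parasitemia at 2% hematocrit (final), incubated under 5% CO2 at 37 C.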
* hit, by the source's call; u = inconclusive; x = not tested or not shown; [ ] = remark or other dose. Shown are actives, neighbours in structure and some others; about 13% of the full set was active somewhere. Unless noted, calls come from the whole dose curve; as a rule, active = well fitted inhibition curve with a large enough effect; inconclusive = small, poorly fitted or top-dose-only effect, or another doubt; inactive = no such curve, though single readings can be large or run the other way. % is set by controls: 0 for no effect and ±100 for the full control effect.

SMILES	HCMV inh	HCV inh	Pf growth 96h	Pf growth 48h
COc1ccccc1NC(=O)c1nn(C)c(C(=O)Nc2ccccc2OC)c1[N+](=O)[O-]	-7	-23%	1%	-13%
COc1ccc(-c2[nH]ncc2CN(Cc2nccn2C)C(C)C)c(F)c1	-24	0%	22%	-7%
Cc1cccc(C)c1NC(=O)CN1CCN(CCCC(c2ccc(F)cc2)c2ccc(F)cc2)CC1	6	2µM*	4.5µM*	12µM*
COc1ccc(N2C(=O)CC(Sc3ncn[nH]3)C2=O)c(OC)c1 (centres undefined)	-98*	16µM*	3%	-14%
Cn1c(NCc2ccccc2F)nc2ccccc21	96	x	x	x
CC(=O)Nc1ccc(NS(=O)(=O)c2ccccc2)c2ccccc12	0	10%	5%	x
COc1ccc(-c2cc(C(F)F)n3ncc(C(=O)Nc4c(C)n(C)n(-c5ccccc5)c4=O)c3n2)cc1	12	-18%	18%	u
C=CC(=O)Nc1cc2c(Nc3ccc(F)c(Cl)c3)ncnc2cc1OCCCN1CCOCC1	-19	x	x	x
CCCCOc1ccc(C(=O)Nc2ccc(N3CCN(C(=O)C(C)C)CC3)cc2)cc1	u	-1%	x	9.3µM*
O=C(c1ccc(Cl)c(S(=O)(=O)N2CCCC2)c1)N1CCN(c2ccccn2)CC1	u	-12%	u	x
COc1ccc(-c2c[n+]3c4n2CCCCC4=C(c2ccccc2)C3)cc1	-102*	-27%	6.6µM*	u
Cc1cccc(OCc2nc(CC(=O)Nc3ccc(C)c(C)c3)cs2)c1	0	x	x	x
CCCCCn1cc2c(c1-c1ccc(Br)cc1)c(=O)n(C)c(=O)n2C	-8	x	x	x
O=C(N/N=C/c1ccc([N+](=O)[O-])o1)c1ccncc1	-31	u	6.6µM*	1.9µM*
CC(=O)Nc1ccc(NC(=O)c2ccco2)cc1	19	7%	x	90%
COc1ccccc1N1CCN(C(=O)CCC(=O)Nc2nnc(C(C)C)s2)CC1	-3	-9%	12µM*	-5%
COc1ccc(Nc2nc(-c3ccccc3)nc3ccccc23)cc1S(=O)(=O)N1CCOCC1	-60*	22µM*	13µM*	u
Cc1[nH]c2ccccc2c1/C=N/Nc1nncn1N	-64*	-29%	u	60%
O=C1NC(=O)N(Cc2ccccc2)C(=O)/C1=C/C=C/c1ccco1	0	u	-1%	0%
COc1ccc([N+](=O)[O-])cc1NCC(=O)Nc1cc(S(=O)(=O)N2CCCCC2)ccc1C	-99*	11µM*	u	12µM*
O=C(NCCc1ccccc1)c1ccc2c(c1)OCO2	-79*	7%	u	-17%
CC1=C(C(=O)Nc2ccccc2C(=O)N2CCC(C)CC2)SCCO1	-3	-11%	-24%	13µM*
CCOC(=O)c1c(-c2ccccc2)oc2ccc(O)c(CN3CCOCC3)c12	-13	u	x	u
O=C(CCN1CCOCC1)NCc1ccccc1	5	13%	2%	6%
O=C(Nc1ccc(OCc2cc(=O)n3c4c(sc3n2)CCCC4)cc1)c1ccccc1	-105*	x	x	x
SMILES	HCMV inh	HCV inh	Pf growth 96h	Pf growth 48h
COc1ccc(N(CC2CO2)S(=O)(=O)c2ccccc2)cc1 (centres undefined)	-62*	10%	-20%	6%
CCC(=O)N1CCCC(C(=O)NS(=O)(=O)c2cc(C)c(Cl)cc2C)CC1 (centres undefined)	30	x	x	x
CC1(C)CC(=O)c2cc(-c3nc(-c4ccc(Cl)cc4)cs3)c(=O)n(-c3ccc(F)cc3)c2C1	-6	x	x	x
CCCN(CC(=O)Nc1ccc(Cl)cc1Cl)C(=O)/C=C/c1ccco1	-66*	u	-11%	65%
O=C(NCCCN1CCN(c2cccc(Cl)c2)CC1)c1cnn(-c2ccc(F)cc2)c1-n1cccc1	-24	x	x	x
Cc1ccc(C)c(-n2nnnc2SCC(=O)Nc2cccc(-c3nnc4n3CCCCC4)c2)c1	-18	-11%	u	9.3µM*
O=C(Nc1ccc(Oc2ccc(Cl)cc2)cc1)c1ncn[nH]1	14	-13%	36%	9.3µM*
